Compound activity (PubChem BioAssay)
HPGD block: inhibitors of human 15-hydroxyprostaglandin dehydrogenase (HPGD); AID 894; hit rate 4.3% among 150,000; P15428; Potency, µM, inactives show at the highest dose activity change, negative = inhibition, most hits filed as inhibitors; purified HPGD, NADH fluorescence kinetic, PGE2 substrate; further: potency means the concentration at half of the fitted maximal effect
Target sequence (P15428 whole entry, looked up): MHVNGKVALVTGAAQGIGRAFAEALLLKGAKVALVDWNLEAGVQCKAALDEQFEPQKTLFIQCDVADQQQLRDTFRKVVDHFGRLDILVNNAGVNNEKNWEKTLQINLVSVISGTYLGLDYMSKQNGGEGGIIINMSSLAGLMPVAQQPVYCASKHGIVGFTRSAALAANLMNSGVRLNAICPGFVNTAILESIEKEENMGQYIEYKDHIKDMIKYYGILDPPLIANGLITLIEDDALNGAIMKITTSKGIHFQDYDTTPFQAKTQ
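20 nM HPGD preincubated 15 min at room temperature with compound in 50 mM Tris-HCl pH 8, 0.01% Tween 20. Started with 1 mM NAD+ and 30 uM prostaglandin E2; NADH fluorescence (360/450 nm) read 5 times over 30-s intervals, last minus first.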
KDM4E inh: blocks human JMJD2E demethylase activity; hit rate 1.6% among 230,000; AID 2147; JMJD2E catalytic domain, FDH-coupled NADH fluorescence (FDH is formaldehyde dehydrogenase); Potency, µM (highest dose often 57.1 µM), inactives show at the top dose activity change, negative = inhibition, usual class: inhibitors;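 further: potency means the concentration at half of the fitted maximal effect; 0% = wells with enzyme and -100% = buffer wells without enzyme; nearly all actives have a fitted effect of over 50% in size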
Target sequence (B2RXH2 1-337 limits assumed): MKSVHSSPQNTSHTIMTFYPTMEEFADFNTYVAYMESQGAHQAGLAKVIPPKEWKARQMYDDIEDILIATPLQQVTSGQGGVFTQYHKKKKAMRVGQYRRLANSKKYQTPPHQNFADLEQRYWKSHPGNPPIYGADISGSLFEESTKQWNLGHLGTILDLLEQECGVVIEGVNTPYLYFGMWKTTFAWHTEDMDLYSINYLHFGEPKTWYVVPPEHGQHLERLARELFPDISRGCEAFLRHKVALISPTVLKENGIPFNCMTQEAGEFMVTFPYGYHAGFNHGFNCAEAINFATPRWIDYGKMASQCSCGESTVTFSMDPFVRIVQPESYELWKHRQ
PNC assembly inh: perinucleolar compartment assembly inhibition. hit rate 3.1% among 140,000. AID 2417. activity change (PNC), negative = inhibition, % at 10 µM. PC3M PTB-GFP, PNC prevalence imaging, 16 h; stronger effect = lower value;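 active means readout at or below -70, meaning at least 70% loss of cells showing the perinucleolar compartment, a nuclear body marking cancer cells; inconclusive means readout between -30 and a set limit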;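 further: plate controls were DMSO wells for no effect and camptothecin positive control wells for full effect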
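Read-out is percentage of cells bearing a perinucleolar compartment, from automated 20x imaging of fixed, Hoechst-stained PC3M PTB-GFP cells. Cells were seeded 4 h, then exposed 16 h to compound (23 nl of library stock) in duplicate plates.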
ALDH1A1 block: inhibitors of human aldehyde dehydrogenase 1A1. AID 1030. Purified ALDH1A1, NADH fluorescence, propionaldehyde substrate. Potency, µM (titrated, usually from 75.3 µM), for inactives: at the highest dose activity, negative = inhibition, most hits filed as inhibitors. P00352. hit rate 7.3% among 220,000;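 further: potency means the concentration at half of the fitted maximal effect; plate controls were no enzyme wells and a reference inhibitor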
An asterisk follows results filed as active; ? = inconclusive; . = no result shown; [ ] = remark or other dose. The list is not random: actives were taken first. Their share in the collection is about 11%. Unless noted, the call rests on the fitted dose curve; in most records, active means well fitted inhibition curve with a large enough effect (not every such curve was filed as active); inconclusive means small, poorly fitted or top-dose-only effect, or another doubt; inactive means no such curve, though single readings can be large or run the other way. Unless noted, on the % scale 0 is the no-effect control and ±100 the full control effect.

SMILES	HPGD block	KDM4E inh	PNC assembly inh	ALDH1A1 block
NC(=O)c1cc[n+](CC2=C(C(=O)O)N3C(=O)C(NC(=O)C(c4ccccc4)S(=O)(=O)[O-])C3SC2)cc1 (configuration not stated)	31.6µM*	?	.	?
COc1ccc(-c2coc3cc(OC(C)=O)cc(OC(C)=O)c3c2=O)cc1	-28.8%	?	.	68.5%
CCC(C)c1ccccc1NC(=O)COC(=O)c1ccc(C)c(NC(=O)c2ccco2)c1 (configuration not stated)	?	-4.0%	?	39.8µM*
Cc1ccccc1-c1noc(CCC(=O)NCC2CCCO2)n1 (configuration not stated)	15.8µM*	-22.6%	2.5	2.5%
NS(=O)(=O)c1ccc(CCNS(=O)(=O)c2ccccc2)cc1	.	-1.7%	.	8.91µM*
Cc1ccc2c(c1)c(N=NC(N)=S)c(O)n2Cc1ccccc1	-6.3%	8.9%	20.2	0.631µM*
Cc1cccc(CNc2ccnc(-c3ccccc3C(F)(F)F)n2)c1	.	.	.	7.3%
CC1CCN(c2ccccc2NC(=S)NC(=O)c2cccs2)CC1	-13.2%	-1.9%	?	?
O=C(N[C@H]1CCCc2ccccc21)O[C@@H]1C(=O)c2cc(Br)ccc2O[C@H]1c1ccc2c(c1)OCO2	-10.5%	0.4%	.	?
CCN(CC)CCCN=Cc1c(-c2ccccc2)[nH]n(-c2nc3ccccc3s2)c1=O	.	-10.2%	.	.
COc1ccccc1NC(=O)N(Cc1ccco1)Cc1cc2c(C)ccc(C)c2[nH]c1=O	-13.3%	?	28.3	17.8µM*
COc1ccc(CCNC(=O)C2CCN(Cc3nc(-c4cccc(Cl)c4)oc3C)CC2)cc1OC	-5.9%	7.7%	-83.4*	-4.0%
Cc1ccc(/C=N/N2CCN(C3c4ccccc4-c4ccccc43)CC2)o1	.	-20.6%	.	.
O=C(Cc1ccccc1)NCCSCc1ccc(Cl)cc1	31.6µM*	4.9%	-6.7	?
COc1ccc(Oc2ncc3ncc(=O)n(Cc4ccc(F)cc4)c3n2)cc1	31.6µM*	.	.	?
Cc1ccc(CNC(=O)[C@H](C)[C@H]2C[C@]2(C)[C@H](NC(=O)OCc2ccccc2)c2ccccc2)c(F)c1F	-34.3%	-3.4%	.	3.16µM*
Cc1ccc(N2C(=O)C3C4C=CC(CNC(=S)N5CCN(c6ccccc6)CC5)(O4)C3C2=O)cc1 (configuration not stated)	.	-4.2%	.	0.631µM*
O=C(CSc1nnc(SCc2cccc3ccccc23)s1)c1ccc2c(c1)OCO2	?	-3.9%	7.2	0.398µM*
CC(C)(C#CCN1CCCCC1)OCCOC(c1ccccc1)c1ccccc1	-3.3%	-4.1%	?	-14.4%
c1ccc2c(c1)oc1c(NCCN3CCOCC3)ncnc12	-5.0%	-5.0%	?	19.9%
CCn1c(CSc2nc(C)cc(C)n2)nnc1SCC(=O)Nc1cccc2ccccc12	3.9%	10.4%	-107.1*	-3.1%
ClCc1nnc(-c2ccccc2)o1	-15.4%	1.0%	-1.3	7.94µM*
COc1ccc(OCCNC(=S)Nc2cccc3ccccc23)cc1	-12.3%	-12.7%	30.5	3.6%
Cc1cc(-c2csc(N)n2)c(C)n1-c1ccc(Cl)c(Cl)c1	-8.6%	-0.9%	?	-15.3%
CC(C)(C)C(=O)Nc1sc2c(c1C#N)CCCCC2	-16.0%	0.8%	31.6	-1.6%
SMILES	HPGD block	KDM4E inh	PNC assembly inh	ALDH1A1 block
CC(=O)NCC(=O)OC(C(=O)c1ccccc1)c1ccc(Cl)cc1 (configuration not stated)	-18.6%	-4.9%	?	2.0%
COc1ccc(CCN2C(=O)C3CC(C)=C(C)CC3C2=O)cc1OC (configuration not stated)	-15.1%	9.7%	-23.1	?
Cc1ccc(NC(=O)NNC(=O)C2CCN(Cc3ccc(F)cc3Cl)CC2)cc1	.	0.4%	.	10.1%
CCCCNC(=O)CCCn1c(=S)[nH]c2cc3c(cc2c1=O)OCO3	15.8µM*	-2.0%	?	5.0%
CC(C)c1ccc(C2C3CSCC=C3C(C#N)=C(N)C2(C#N)C#N)cc1 (configuration not stated)	?	?	11.8	15.8µM*
O=c1[nH]c2ccccc2n1CCCSc1cnc2ccccc2n1	-11.8%	-3.4%	-9.5	-1.7%
COc1ccc(N2CC(C(=O)N/N=C/c3cc([N+](=O)[O-])ccc3O)CC2=O)cc1 (configuration not stated)	.	25.1µM*	.	?
CN1CCN(C(=O)c2ccc(CN3CCOCC3)cc2)CC1	-19.6%	1.4%	-92.7*	-6.2%
CN(C)C(=O)c1c(-c2ccccc2)oc2ccc(O)cc12	-27.5%	?	17.6	?
C[C@H]1CC2[C@@H]3CCC4=CC(=O)C=C[C@]4(C)[C@@]3(F)[C@@H](O)C[C@]2(C)[C@@]1(O)C(=O)CO (some centres not stated)	-9.5%	4.5%	.	-2.5%
Cn1c(-c2sc3cc(C(F)(F)F)cnc3c2-c2cccnc2)n[nH]c1=S	28.2µM*	-20.0%	38.4	?
COc1ccc(-c2coc3ccc(OC4OC(COC(C)=O)C(OC(C)=O)C(OC(C)=O)C4OC(C)=O)c(OC(C)=O)c3c2=O)cc1 (configuration not stated)	-3.6%	-3.4%	.	5.4%
CC1CCC2C(=O)N(c3cccc(OS(=O)(=O)c4ccccc4)c3)C(=O)C2C1 (configuration not stated)	-12.5%	-0.9%	31.2	12.6µM*
COC(=O)c1ccc(CC(=O)c2ccc(O)cc2O)o1	31.6µM*	?	6.2	?
Cc1ccc(SCCC(=O)NCCSCc2ccco2)cc1	.	-11.4%	.	?
CCC(c1nnnn1C1CCCC1)N1CCN(Cc2ccccc2)CC1 (configuration not stated)	-5.6%	-2.4%	?	14.1µM*
O=S(=O)(Nc1ccc(Cl)cc1Cl)c1cc(Cl)ccc1Cl	?	.	.	2.1%
O=C(/C=C/c1ccc(Br)o1)Nc1nnc(C2CC2)s1	.	-8.1%	.	-12.6%
O=C(N/N=C/c1sc(N2CCCCC2)nc1-c1cccs1)C1CC1	.	?	.	22.4µM*
CCCc1cc(C(N)=O)c(NC(=O)C2CCCO2)s1 (configuration not stated)	?	-27.9%	21.5	14.1µM*
CC(C(=O)N1CCCCC1)N1C(=O)c2ccccc2C1=O (configuration not stated)	-1.0%	4.6%	43.2	?
CC(=O)N1CCC(=NNS(=O)(=O)c2cccc([N+](=O)[O-])c2)CC1	-13.8%	2.9%	-2.4	11.2µM*
Cc1cccc(NC(=O)C(=O)NCC2CCCO2)c1 (configuration not stated)	.	-2.2%	.	10.7%
Cc1cc2c(n1-c1ccc(Cl)cc1)CC(C)(C)CC2=O	-15.4%	-2.4%	14.1	-3.7%
O=C(Nc1cccc(F)c1)N1CC[C@@]2(CCCNC2)C1	-9.7%	.	.	25.1µM*
CCCCCC(=O)Nc1sc(C)c(C)c1C#N	25.1µM*	3.9%	?	10µM*
